Measured values: PubChem BioAssay (NCI)
Where “and” joins values, the source holds several entries; their conditions need not be identical. Equal values may be shown once. The panel holds about 79,000 compounds, 15% with a hit somewhere; the sample as a whole holds those more often. The source holds several records for some structures; these can differ, active in one and inactive in another. Calls of active or inactive are those of the source. Rule as the data show it: active = growth inhibition above about 70%; inactive = the rest.

Experiments:
[1] = NCI Yeast Anticancer Drug Screen. Data for the rad14 strain (AID 159);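 also: 0% = growth of vehicle-treated control cultures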; settings: S. cerevisiae rad14 strain growth inhibition, stronger effect = higher value
How it was run: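 DNA repair-defective yeast, compound-exposed; % growth inhibition derived by comparison with vehicle-treated controls.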

[2] = NCI Yeast Anticancer Drug Screen. Data for the sgs1 mgt1 strain (AID 161);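 also: 0% = growth of cultures given vehicle only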; settings: S. cerevisiae sgs1 mgt1 strain, stronger effect = higher value
How it was run: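 Genetically altered yeast, compound exposure, growth inhibition relative to vehicle.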

[3] = NCI Yeast Anticancer Drug Screen. Data for the CLN2oe strain (AID 163);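 also: 0% = growth of vehicle-only control cultures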; settings: S. cerevisiae CLN2oe strain, stronger effect = higher value
How it was run: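 First, the altered yeast strain was treated with each compound; second, its growth was measured; finally, inhibition was derived by comparison with vehicle controls.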

[4] = NCI Yeast Anticancer Drug Screen. Data for the cln2 rad14 strain (AID 165);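 also: 0% = growth equal to vehicle treated cultures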; settings: S. cerevisiae cln2 rad14 strain, stronger effect = higher value
How it was run: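 Test compounds were added to cln2 rad14 yeast cultures; inhibition of growth was then determined by comparison with vehicle treatment.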

[5] = NCI Yeast Anticancer Drug Screen. Data for the bub3 strain (AID 167); settings: S. cerevisiae bub3 mutant strain, stronger effect = higher value
How it was run: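 In this screen, a yeast mutant lacking normal mitotic checkpoint function is challenged with compound. Relative growth versus vehicle gives the inhibition value.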

[6] = NCI Yeast Anticancer Drug Screen. Data for the wt2 strain (AID 169);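 also: 0% = growth of vehicle-treated yeast cultures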; settings: S. cerevisiae wt2 strain growth inhibition, stronger effect = higher value
How it was run: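 The panel's yeast strains carry defined changes in DNA repair or cell cycle genes. Each strain is grown with compound, and growth loss is scored relative to vehicle.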

[7] = NCI Yeast Anticancer Drug Screen. Data for the mlh1 strain (AID 171);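 also: 0% = growth of vehicle-treated control cultures of the same strain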; settings: S. cerevisiae mlh1 strain growth inhibition, stronger effect = higher value
How it was run: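 Inhibition values reflect reduced yeast growth in the presence of compound, referenced to vehicle controls, using a strain chosen for its alteration in DNA repair or cell cycle control.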

[8] = NCI Yeast Anticancer Drug Screen. Data for the sgs1 strain (AID 173);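 also: 0% = growth of vehicle-only control cultures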; settings: S. cerevisiae sgs1 mutant, stronger effect = higher value
How it was run: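 Vehicle-treated cultures served as reference for growth inhibition of a yeast strain altered in DNA damage repair or cell cycle control after compound exposure.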

[9] = NCI Yeast Anticancer Drug Screen. Data for the mlh1 rad18 strain (AID 175); settings: S. cerevisiae mlh1 rad18 strain growth inhibition, stronger effect = higher value
How it was run: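 Inhibition values reflect reduced growth of mutant yeast versus vehicle-treated controls following compound exposure; the mutations affect DNA damage repair.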

[10] = NCI Yeast Anticancer Drug Screen. Data for the rad50EPP+ strain (AID 151);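 also: 0% = growth of vehicle-treated control cultures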; settings: S. cerevisiae rad50 mutant strain, stronger effect = higher value
How it was run: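 Genetically defined yeast (rad50EPP+, DNA damage repair alteration) is grown with compound, and inhibition of growth is expressed relative to vehicle-treated controls.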

[11] = NCI Yeast Anticancer Drug Screen. Data for the mgt1 strain (AID 153); settings: S. cerevisiae mgt1 mutant growth inhibition, stronger effect = higher value
How it was run: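 In the mgt1 strain, test compounds were added and growth inhibition was determined relative to vehicle-treated controls.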

[12] = NCI Yeast Anticancer Drug Screen. Data for the rad50 strain (AID 155);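 also: 0% = growth of vehicle-only cultures of the same strain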; settings: S. cerevisiae rad50 strain growth inhibition, stronger effect = higher value
How it was run: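 DNA repair mutant yeast, compound exposure, growth read-out; inhibition is taken relative to vehicle.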

[13] = NCI Yeast Anticancer Drug Screen. Data for the mec2-1 strain (AID 157); settings: S. cerevisiae mec2-1 strain, stronger effect = higher value
How it was run: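 Each compound was tested on mec2-1 yeast, a strain altered in DNA damage repair or cell cycle control. Growth inhibition is reported relative to vehicle.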

[14] = NCI Yeast Anticancer Drug Screen. Data for the rad18 strain (AID 177); settings: S. cerevisiae rad18 mutant growth inhibition, stronger effect = higher value
How it was run: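 Steps: expose repair-mutant yeast to compound; measure growth; express as inhibition relative to vehicle control.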

[15] = at 5.0 µM (retest, dose inferred, filed as 0.5)
[16] = at 50.0 µM (retest, dose inferred, filed as 5.0)

Measured: growth inhibition

BrCC[N+]12CC[N+](CCBr)(CC1)C2
inactive: [2]; [15] 46% and -15% | [3]; at 1.2 µM 1% | [3]; at 3.7 µM -9% | [3]; at 11.0 µM 2% | [4]; [15] 35% and 23% | [5]; at 1.2 µM -5% | [5]; at 3.7 µM -1% | [5]; [15] 34% and -12% | [5]; at 11.0 µM 36% | [6]; at 1.2 µM -33% | [6]; at 3.7 µM -18% | [6]; at 11.0 µM 4% | [7]; at 1.2 µM 12% | [7]; at 3.7 µM -2% | [7]; at 11.0 µM 42% | [8]; at 1.2 µM -17% | [8]; at 3.7 µM 15% | [8]; at 11.0 µM 5% | [9]; [15] 64% and 42%
92% (active) and 65% (inactive): [4]; [16]
active: [1]; at 100.0 µM 94% | [2]; [16] 90% and 93% | [2]; at 50.0 µM 89.2% | [3]; at 33.0 µM 78% | [3]; at 100.0 µM 89% | [4]; at 50.0 µM 84.9% and 85.5% | [5]; at 33.0 µM 89% | [5]; [16] 92% and 95% | [5]; at 50.0 µM 86.7% and 87% | [5]; at 100.0 µM 95% | [6]; at 33.0 µM 86% | [6]; at 100.0 µM 95% | [7]; at 33.0 µM 88% | [7]; at 100.0 µM 96% | [8]; at 33.0 µM 77% | [8]; at 100.0 µM 89% | [9]; [16] 95% and 90% | [9]; at 50.0 µM 90.6% and 86.9%

CSC(=Nc1ccccc1)N(c1ccccc1)c1nc(=[N+](C)C)ss1
active: [10]; at 33.0 µM 87% | [10]; at 100.0 µM 97% | [11]; at 11.0 µM 84% | [11]; at 33.0 µM 98% | [11]; at 100.0 µM 99% | [12]; at 11.0 µM 93% | [12]; at 33.0 µM 98% | [12]; [16] 99% | [12]; at 50.0 µM 98.4% | [12]; at 100.0 µM 99% | [13]; at 11.0 µM 80% | [13]; at 33.0 µM 97% | [13]; [16] 99% | [13]; at 50.0 µM 99.3% | [13]; at 100.0 µM 99% | [1]; at 11.0 µM 92% | [1]; at 33.0 µM 99% | [1]; at 100.0 µM 99% | [2]; [16] 99% | [2]; at 50.0 µM 98.6% | [3]; at 33.0 µM 80% | [3]; at 100.0 µM 98% | [4]; [16] 98% | [4]; at 50.0 µM 93.4% | [5]; at 11.0 µM 85% | [5]; at 33.0 µM 93% | [5]; [16] 98% | [5]; at 50.0 µM 98.5% | [5]; at 100.0 µM 99% | [6]; at 11.0 µM 87% | [6]; at 33.0 µM 97% | [6]; at 100.0 µM 99% | [7]; at 11.0 µM 88% | [7]; at 33.0 µM 99% | [7]; at 100.0 µM 99% | [8]; at 11.0 µM 91% | [8]; at 33.0 µM 98% | [8]; at 100.0 µM 99% | [9]; [16] 98% | [9]; at 50.0 µM 98.6% | [14]; at 11.0 µM 93% | [14]; at 33.0 µM 98% | [14]; at 100.0 µM 98%
inactive: [10]; at 1.2 µM -1% | [10]; at 3.7 µM -5% | [10]; at 11.0 µM 23% | [11]; at 1.2 µM 2% | [11]; at 3.7 µM 7% | [12]; at 1.2 µM 3% | [12]; at 3.7 µM 13% | [12]; [15] 56% | [13]; at 1.2 µM 2% | [13]; at 3.7 µM 9% | [13]; [15] 26% | [1]; at 1.2 µM -5% | [1]; at 3.7 µM 7% | [2]; [15] 58% | [3]; at 1.2 µM -12% | [3]; at 3.7 µM -11% | [3]; at 11.0 µM 14% | [4]; [15] -1% | [5]; at 1.2 µM 1% | [5]; at 3.7 µM 22% | [5]; [15] 37% | [6]; at 1.2 µM 0% | [6]; at 3.7 µM 17% | [7]; at 1.2 µM -1% | [7]; at 3.7 µM 10% | [8]; at 1.2 µM 3% | [8]; at 3.7 µM 24% | [9]; [15] 44% | [14]; at 1.2 µM 4% | [14]; at 3.7 µM 34%
